Laboratory results from PubChem BioAssay AID602393 (Broad Institute, 2012).
The campaign covered roughly 350,000 compounds. About 7,000 (2%) were called active. Cut-off read from the data, not from the text of the source: active = activation above about 40%; inconclusive = no clear call, values can overlap the other calls; inactive = below that. The entries come from a sample that favours actives as a whole.

Assay: raisers of Bmi1 knock-in reporter signal – mouse ES cells, Bmi1 luciferase knock-in, single point, esBAF inhibitor project, primary screen (AID 602393);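 note: 0% = median of the plate's neutral control wells and 100% = double that signal; a rise in the Bmi1 reporter signal indicates esBAF inhibition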
Settings: 24 h, at 12.5 µM, active compounds read high, 100% = twice the neutral-well signal

Reporter increase, active:
COc1ccc(-n2cnc3cc(NCc4ccco4)ccc32)cc1 56.7%
Cc1ccc(NC(=O)c2ccco2)cc1 58.7%
O=S(=O)(Nc1ccc2nc(-c3ccco3)[nH]c2c1)c1ccccc1 60.3%
Cc1ccc(-c2noc(C3CCCN(C(=O)c4cccc(Cl)c4)C3)n2)o1 (stereo unspecified) 46.6%
COc1cc(OC)cc(-c2cc3ccc(F)cc3cn2)c1 58.7%
O=C(Nc1ccccc1)N1CCN(Cc2ccccc2)CC1 40.2%
O=C1N=C(N2CCOCC2)S/C1=C\C=C/c1ccccc1 55.8%
CCc1ccc(NC(=O)N2CCc3ccccc3C2)cc1 60.4%
Cc1ccc(C(=O)Nc2ccc3c(c2)OCCO3)cc1S(=O)(=O)N1CCOCC1 70.5%
O=c1oc(-c2ccco2)nc2sc3c(c12)CCCCC3 57.3%
Cc1ccc(/C=N/NC(=O)c2sccc2OCc2ccc(F)cc2)cc1 53.7%
Fc1ccc2nc(N3CCCCC3)sc2c1 45.1%
Cc1ccc(-c2nc3ccc(Br)cn3c2Cc2ccccc2C(F)(F)F)cc1 58.8%
COc1cccc(/C(C)=N/Nc2ncc(Cl)cc2Cl)c1 54%
Nc1scc(-c2ccncc2)c1Cl 47.9%
COc1ccc(Cc2nnc(NC(=O)c3ccc(OC)cc3OC)s2)cc1 60.8%
CCC(=O)NC(=Nc1nc2ccccc2s1)NC(=O)CC 65.4%

Reporter increase, inactive:
CCC(=O)N1C[C@H](C)[C@H](OC)CN(C)C(=O)c2ccc(NC(=O)Nc3ccc(Cl)cc3)cc2OC[C@H]1C 4.13%
Cc1ccc(NC(=O)c2ccc(Oc3ncccn3)cc2)cc1 34%
CCSc1nsc(NC(=O)Nc2cccc(C(C)=O)c2)n1 7.31%
CCCC(=O)Nc1ccc2c(c1)C(=O)N(C)[C@@H]1CC[C@H](CC(=O)Nc3cn(C)nc3C)O[C@H]1CO2 -3.47%
COc1ccccc1C#Cc1ccc2c(c1)O[C@@H](CN(C)Cc1cncnc1)[C@H](C)CN([C@@H](C)CO)S2(=O)=O 8.66%
CC1CCN(Cc2nc3c(c(=O)n(C)c(=O)n3C)n2CCc2ccccc2)CC1 -5.75%
O=C(CSc1nc2ccccc2c(=O)n1-c1ccccc1F)N1CCOCC1 -4.38%
Cc1nn(CC(=O)NCC2CCCO2)c(=O)c2cc3ccccc3n12 (stereo unspecified) -0.752%
COc1ccccc1N1CCN(C(=O)CSc2nnc(-c3ccoc3C)o2)CC1 -3.09%
COc1ccc(-c2cnc3c(c2)C(=O)N([C@@H](C)CO)C[C@@H](C)[C@H](CN(C)C)O3)cc1 -2.94%
CC(Oc1cccc(NC(=O)c2cccs2)c1)C(=O)c1ccccc1 (stereo unspecified) 5.41%
CCCOC(=O)C1=C(C)NC2=C(C(=O)C(C(=O)OC)C(C)C2)C1c1ccc(N(C)C)cc1 (stereo unspecified) 8.57%
COCCN(C[C@H]1[C@@H](c2ccccc2)[C@H](CO)N1C(=O)C1CCC1)C(C)=O -2.98%
Cc1noc(C)c1COC(=O)c1cc2ccccc2cc1O -1.05%
C[C@@H]1CN([C@@H](C)CO)C(=O)Cc2cc(NS(=O)(=O)c3cccs3)ccc2O[C@H]1CN(C)S(=O)(=O)c1ccc(F)cc1 -3.47%
C[C@H](NC(=O)C[C@@H]1C=C[C@H](NC(=O)CN2CCOCC2)[C@H](CO)O1)c1ccccc1 -6.32%
C[C@@H]1CCCCO[C@@H](CN(C)Cc2ccncc2)[C@@H](C)CN([C@@H](C)CO)C(=O)c2cc(N(C)C)ccc2O1 1.32%
C[C@H]1CN([C@@H](C)CO)S(=O)(=O)c2ccc(-c3ccccc3)cc2O[C@H]1CN(C)C(=O)CC1CC1 -0.183%
CN(c1ccc(O)cc1)c1nc(-c2cccnc2)cs1 33.5%
CC=Cc1ccc2n(c1=O)C[C@@H]1[C@@H](CO)[C@H](C(=O)NCc3cccc(OC)c3)N[C@H]21 (mixture of isomers) 0.983%
Fc1ccc2nc(Nc3nc4c(s3)CCCC4)sc2c1 28.9%
CC(Cc1cccs1)NC(=O)NC1CCCCC1 (stereo unspecified) 17.1%
CCC(=O)Nc1ccc2c(c1)C(=O)N(C)[C@@H]1CC[C@@H](CC(=O)Nc3cccc(OC)c3)O[C@@H]1CO2 -2.81%
C[C@@H](NC(=O)C[C@H]1C[C@H]2c3cc(NC(=O)Nc4ccccc4F)ccc3O[C@H]2[C@@H](CO)O1)c1ccccc1 2.95%
CC(C)c1cccc(-c2csc(C(O)c3ccccc3)n2)c1 (stereo unspecified) 38.6%
CS(=O)(=O)Nc1cccc(C2=NN(C(=O)c3cccc(F)c3)C(c3cccs3)C2)c1 (stereo unspecified) 5.14%
O=C(NCc1ccccc1)C1CCN(C(=O)Cc2ccccc2)CC1 1.43%
CCCNC(=O)N(C)C[C@H]1Oc2cc(-c3ccncc3)ccc2S(=O)(=O)N([C@H](C)CO)C[C@H]1C 0.442%
CN1C(=O)c2cc(NC(=O)Nc3ccccc3F)ccc2OC[C@H]2O[C@@H](CC(=O)Nc3cccc(Cl)c3)CC[C@@H]21 20.4%
CCCc1cc(C(=O)N2CCCC(CO)(CCCc3ccccc3)C2)n(C)n1 (stereo unspecified) 9.89%
O=C(O)C1CC=CCC1C(=O)NCCc1ccccc1 (stereo unspecified) -11%
O=C(C[C@@H]1CC[C@H](NC(=O)Nc2cc(F)ccc2F)[C@H](CO)O1)NCc1ccncn1 4.9%
O=C(Cc1ccccn1)NCC[C@H]1CC[C@H](NS(=O)(=O)c2ccccc2)[C@@H](CO)O1 -4.76%
CO[C@@H]1CN(C)C(=O)c2cc(NC(=O)C3CCOCC3)ccc2OC[C@H](C)N(C)C[C@H]1C -1.27%
COc1cc(Cl)ccc1OCc1cc(C(=O)N(C)CCc2c(C)n[nH]c2C)no1 14.1%
CCCNC(=O)C[C@H]1C[C@@H]2c3cc(NC(=O)c4ccc5c(c4)OCO5)ccc3O[C@@H]2[C@@H](CO)O1 0.264%
Cc1cc(C)nc(NC(=O)Nc2ccccc2C(F)(F)F)n1 -6.57%
C[C@@H]1CN([C@@H](C)CO)S(=O)(=O)c2ccc(/C=C/c3ccccc3)cc2O[C@@H]1CN(C)C(=O)Nc1cc(F)ccc1F 2%
N#C[C@H]1[C@@H](c2ccc(-c3ccccc3F)cc2)[C@H](CO)N1C(=O)c1ccccn1 -5.75%
O=C(C[C@@H]1CC[C@@H]2[C@H](COC[C@H](O)CN2Cc2cccc(C(F)(F)F)c2)O1)NCc1ccc(F)cc1 -1.09%
CCC(=O)N1[C@@H]2c3ccc(-c4ccc(F)cc4)c(=O)n3C[C@H]1[C@H](CO)[C@H]2C(=O)N(C)C -3.81%
CCCN(C)C[C@H]1Oc2ncc(C#CC3CCCCC3)cc2C(=O)N([C@H](C)CO)C[C@@H]1C -4.47%
C[C@@H]1CCCCO[C@H](CN(C)C(=O)CCCN(C)C)[C@H](C)CN([C@@H](C)CO)C(=O)c2cc(NS(=O)(=O)c3ccc(Cl)cc3)ccc2O1 2.25%
CCc1ccc(NC(=O)Cn2ncn3c(cc4ccccc43)c2=O)cc1 -6.55%
O=C(C[C@@H]1CC[C@H]2[C@@H](COC[C@@H](O)CN2S(=O)(=O)c2cccc(F)c2)O1)NCCCN1CCOCC1 2.86%
Cc1noc(C)c1S(=O)(=O)Nc1ccc2c(c1)C(=O)N([C@H](C)CO)C[C@H](C)[C@H](CN(C)S(=O)(=O)c1cn(C)cn1)OCCCC[C@@H](C)O2 -2.07%
COc1cc(NC(=O)COC(=O)c2ccc([N+](=O)[O-])s2)cc(OC)c1OC -3.17%
C[C@H](CO)N1C[C@H](C)[C@@H](CN(C)CC2CC2)OCCCC[C@H](C)Oc2ccc(NC(=O)Nc3ccccc3)cc2C1=O 2.38%
CCNC(=O)C[C@@H]1CC[C@@H]2[C@@H](COc3ccc(NC(C)=O)cc3C(=O)N2C)O1 -3.06%
Cc1ccc(OCc2cc(C(=O)N(C)CCn3ccnc3C)no2)cc1C 11.8%
O=C(C[C@@H]1C[C@@H]2c3cc(NC(=O)Cc4ccncc4)ccc3O[C@@H]2[C@H](CO)O1)NCc1cccc(F)c1 -1.25%
O=C(C[C@H]1C=C[C@@H](NC(=O)C2CC2)[C@H](CO)O1)NCC1CC1 -2.61%
O=C(C[C@@H]1C[C@H]2c3cc(NC(=O)NC4CCCC4)ccc3O[C@H]2[C@H](CO)O1)NCc1cc(F)ccc1F 5.15%
COc1ccc(CCNC(=O)c2c(C)nn(-c3ccccc3)c2Cl)cc1 -5.69%
CO[C@@H]1CN(C)C(=O)c2cc(NC(=O)C3CCC3)ccc2OC[C@H](C)N(C(=O)CN(C)C)C[C@@H]1C -3.99%
Cc1cc(Cl)c2oc(C(=O)N(C)C(C)c3ccccn3)c(C)c2c1 (stereo unspecified) 31.4%
COc1ccccc1NC(=O)C1CCCN(c2cc(C)nc3ncnn23)C1 (stereo unspecified) -8.67%
O=C(Cc1cccs1)N1CCCC(c2nc(-c3ccc(S(=O)(=O)N4CCCC4)cc3)no2)C1 (stereo unspecified) -3.86%
COc1ccc(S(=O)(=O)N(C)C[C@H]2OCCCC[C@@H](C)Oc3ccc(NS(=O)(=O)c4ccc(C)cc4)cc3C(=O)N([C@@H](C)CO)C[C@@H]2C)cc1 7.8%
COc1ccc(CN(C)C[C@@H]2OCCCC[C@H](C)Oc3ccc(NS(C)(=O)=O)cc3C(=O)N([C@@H](C)CO)C[C@H]2C)cc1 -1.93%
C=CCn1c(SCc2ccccc2)nc2c1c(=O)[nH]c(=O)n2C 8.86%
Cc1cc(C(=O)NCCc2ccc(Cl)cc2)n(-c2ccccc2)n1 -4.28%
COc1ccccc1NC(=O)N[C@H]1CC[C@H](CCNS(=O)(=O)c2ccc(Cl)cc2)O[C@H]1CO 16.7%
COc1cccc(NC(=O)Nc2ccc3c(c2)C(=O)N(C)[C@@H]2CC[C@@H](CC(=O)NCCc4ccccc4)O[C@H]2CO3)c1 4.83%
